# Test results reported in PubChem BioAssay (NCATS).
# Inconclusive results are not listed. A number with no mark means an inactive call. The source made the active and inactive calls. Calls come from the whole dose curve; as a rule, active = well fitted inhibition curve with a large enough effect; inconclusive = small, poorly fitted or top-dose-only effect; inactive = flat fitted curve, though single readings scatter. *1 amine or outer side, *2 acyl side, *3 side chain or, on linkers, in order; H or OH if unused. Where a SMILES comes first, the peptide text is derived from it. Bridges are numbered along the chain shown (N, C = ends). [ ]: non-standard residue; d: D form. The star is where a group is joined. pTerphenylCO(4''-OnC5H11) = CCCCCOc1ccc(-c2ccc(-c3ccc(C(=O)*)cc3)cc2)cc1; Orn(4R-OH,5R-OH) = O=C([C@H](C[C@@H](O)[C@@H](O)N[*:3])N[*:1])[*:2]; hTyr(3S-OH,4S-OH) = N[C@H](C(=O)O)[C@H](O)[C@@H](O)c1ccc(O)cc1; Pro(3S-OH,4S-Me) = C[C@H]1CN[C@H](C(=O)O)[C@H]1O; Hyp = O=C(O)[C@@H]1C[C@@H](O)CN1
# System: NIH3T3
# Test: Cytotoxic Profiling of Annotated Libraries Using Quantitative High-Throughput Screening (AID 1296008); note: nearly all actives have a fitted effect of over 60% in size
# Settings: Five cell lines viability, CellTiter-Glo ATP luminescence, 48-72 h; max response: hits give low values
# In short: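 Compounds were pin-transferred onto cells and incubated 48 or 72 hr at 37 degree Celsius, 95% humidity. CellTiter-Glo was added, plates sat 10 min at room temperature, then ATP-coupled luminescence was imaged as the viability read-out.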
# % is set by controls: 0 for no effect and ±100 for the full control effect; potency is the fitted concentration of half-maximal effect.
SMILES,max response [%],Potency,outcome
Cc1ccc(C)c(NC(=O)[C@@H]2CCCN2S(=O)(=O)c2cccc3cccnc23)c1,-29.5,–,–
C[C@@H]1CC[C@@]23CC[C@]4(C)[C@@](C=CC5[C@@]6(C)CC[C@H](O)C(C)(C)C6CC[C@]54C)(OC2=O)C3[C@H]1C (stereo not given in full),0.572,–,–
O=C(NCC(=O)N1CCCC1)Nc1ccc2cnccc2c1,-5.01,–,–
NS(=O)(=O)c1ccc(N2N=C(c3ccccc3)CC2c2ccccc2)cc1 (stereo not given),2.93,–,–
COCCNCc1ccc(-c2cc3nccc(Oc4ccc(NC(=O)C5(C(=O)Nc6ccc(F)cc6)CC5)cc4F)c3s2)nc1,–,0.731 µM (active),–
CC1(C)CCC2(C(=O)OC3OC(COC4OC(CO)C(O)C(O)C4O)C(O)C(O)C3O)CCC3(C)C(=CCC4C5(C)CCC(OC6OCC(O)C(O)C6O)C(C)(C)C5CCC43C)C2C1O (stereo not given),-18.4,–,–
CC1=C(C(=O)OC2CCCCC2)C(c2ccc([N+](=O)[O-])cc2)C2=C(CC(C)(C)CC2=O)N1 (stereo not given),-3.56,–,–
O=C(NCCO)c1cccc(-c2cc(Nc3ccc(OC(F)(F)F)cc3)ncn2)c1,-22.6,–,–
CCC(C)C(=O)OC12C(OC(C)=O)C(C)C3(O)C(C=C(CO)CC4(O)C(=O)C(C)=CC43)C1C2(C)C (stereo not given),–,–,inactive
C=C1CCN([C@H](C)[C@](O)(Cn2cncn2)c2ccc(F)cc2F)CC1,–,–,inactive
O=C(NCc1ccccc1-c1ccccc1C(=O)NCCc1ccccn1)OCc1ccccc1,0.337,–,–
CC(=O)O[C@@H]1[C@@H](O)[C@H](O[C@@H]2[C@@H](O)[C@@H](O)[C@H](O[C@H]3[C@H](O[C@H]4[C@H](O[C@H]5CC[C@@]6(C)C(CC[C@]7(C)C6CC=C6[C@@H]8CC(C)(C)CC[C@]8(C(=O)O)CC[C@]67C)[C@]5(C)CO)O[C@H](CO)[C@@H](O)[C@@H]4O)OC[C@@H](O)[C@@H]3O)O[C@H]2C)OC[C@H]1O (stereo not given in full),3.03,–,–
C/C(=C\CO[C@@H]1O[C@H](CO[C@H]2OC[C@](O)(CO)[C@H]2O)[C@@H](O)[C@H](O)[C@H]1O)C(C)(C)O,3.25,–,–
CC1(C)CC[C@]23CO[C@@]4(CCC5[C@@]6(C)CC[C@H](O[C@@H]7OC[C@H](O[C@@H]8O[C@H](CO)[C@@H](O)[C@H](O)[C@H]8O[C@@H]8OC[C@@H](O)[C@H](O)[C@H]8O)[C@H](O)[C@H]7O)[C@@](C)(CO)C6CC[C@@]5(C)[C@]4(C)CC2=O)[C@@H]3C1 (stereo not given in full),-14.1,–,–
C[C@@]12C(=O)N(c3ccc(C(=O)Nc4cccc5cccnc45)cc3)C(=O)[C@@H]1[C@@H]1C=C[C@H]2C1,–,–,inactive
COc1ccc(Sc2ccc(NC(=O)c3ccccc3Cl)cc2C#N)cc1,-6.24,–,–
CCn1nc(C2CCN(C(=O)CCO)CC2)nc1-c1cnc(N)c(-c2nnc(C(C)(C)C)o2)n1,–,8.2 µM (active),–
O=C(/C=C/c1ccccc1O)O[C@@H]1O[C@H](CO)[C@@H](O)[C@H](O)[C@H]1O,–,–,inactive
Cn1ncnc1[C@@H]1c2n[nH]c(=O)c3cc(F)cc(c23)N[C@H]1c1ccc(F)cc1,-15,–,–
C[C@@H]1CC[C@]2(C(=O)O)CC[C@]3(C)C(=CCC4[C@@]5(C)CC[C@H](O)[C@](C)(C(=O)O)C5CC[C@]43C)C2[C@]1(C)O (stereo not given in full),-24.1,–,–

SMILES,max response [%],Potency,outcome
Nc1nc2c(nc(Br)n2[C@@H]2O[C@@H]3COP(=O)(O)O[C@H]3[C@H]2O)c(=O)[nH]1,–,–,inactive
CC(C)c1ccc(NC(=O)Cn2cnc3c2c(=O)n(C)c(=O)n3C)cc1,-6.55,–,–
CC/C(C)=C/C(=O)OC1C(OC2(C)CCC3C(C4C(C)CCC42)C3(C)C)OC(C)C(O)C1O (stereo not given),-0.0823,–,–
Cc1ccc(CNc2ncnc3ccc(-c4ccc(CO)o4)cc23)o1,-6.8,–,–
CC(=O)O[C@@H]1CC2C(/C=C(\C)C(=O)[C@@]3(O)C[C@@H](C)[C@H](OC(=O)c4ccccc4)C3/C=C/1C)C2(C)C (stereo not given in full),1.35,–,–
C=CC(C)(O)CC[C@@H]1[C@@]2(C)CCCC(C)(C)C2CC[C@@]1(C)O (stereo not given in full),-17,–,–
COc1c2c(c(C)c3c1C(=O)OC3)O[C@@]1(C)C[C@@H](OC(C)=O)[C@]34O[C@](OC)(CC[C@]3(C)[C@H]1C2)OC4(C)C,4.28,–,–
Cc1cccc(-c2[nH]ncc2-c2ccc(F)c(-c3cnn(CCO)c3)c2)n1,-23.9,–,–
CC1OC(OC2C(O)COC(O[C@@H]3[C@@H](O)[C@@H](O)[C@H](OC4C(OC(=O)[C@]56CCC(C)(C)CC5C5=CCC7[C@@]8(C)C[C@H](O)[C@H](OC9OC(CO)C(O)C(O)C9O)[C@@](C)(CO)C8[C@H](O)C[C@@]7(C)[C@]5(C)CC6)OCC(O)C4O)O[C@H]3C)C2O)C(O)C(O)C1O (stereo not given in full),2.11,–,–
Cc1cc(F)ccc1-c1nc(NCCN=C(N)NC#N)nc2c1ccc(=O)n2-c1c(F)cccc1F,4.3,–,–
CCOc1ccc(-n2c([C@@H](C)N(Cc3cccnc3)C(=O)Cc3ccc(OC(F)(F)F)cc3)nc3ncccc3c2=O)cc1,-0.198,–,–
O=C(C(Cc1cccc(C(F)(F)F)c1)NS(=O)(=O)c1cc(F)c2c(c1)CCNC2)N1CCCC1 (stereo not given),1.31,–,–
COc1ccc(N2CCN(C(=O)c3cc4c(s3)-c3ccccc3S(=O)(=O)C4)CC2)cc1,-22,–,–
CC(=O)O[C@H]1C[C@@](O)(C(C)C)[C@@H]2[C@@H](OC(=O)c3ccc(O)cc3)CC(C)=CC[C@@]12C,-25.3,–,–
CC(C)C[C@H](CO)Nc1nc(S[C@@H](C)c2ccccc2)nc2nc(N)sc12,2.79,–,–
"CCCCCOc1ccc(-c2ccc(-c3ccc(C(=O)N[C@H]4C[C@@H](O)[C@@H](O)NC(=O)[C@@H]5[C@@H](O)[C@@H](C)CN5C(=O)[C@H]([C@@H](C)O)NC(=O)[C@H]([C@H](O)[C@@H](O)c5ccc(O)cc5)NC(=O)[C@@H]5C[C@@H](O)CN5C(=O)[C@H]([C@@H](C)O)NC4=O)cc3)cc2)cc1 ({pTerphenylCO(4''-OnC5H11)}-[Orn(4R-OH,5R-OH)]T[Hyp][hTyr(3S-OH,4S-OH)]T[Pro(3S-OH,4S-Me)]; lactam 1-C)",-1.62,–,–
COc1cc(C(C)=O)c(OC)c2c1OC(C)(C)C=C2,–,–,inactive
O=C(Nc1ccccc1C(=O)NC1CCCCNC1=O)c1cc2ccccc2s1 (stereo not given),4.3,–,–
CCC[C@@]1(CCc2ccccc2)CC(O)=C([C@H](CC)c2cccc(NS(=O)(=O)c3ccc(C(F)(F)F)cn3)c2)C(=O)O1,–,–,inactive
CC(C)(Cc1ccccc1)NCC(O)c1ccc(O)c(NS(C)(=O)=O)c1 (stereo not given),0.817,–,–
